In PubChem BioAssay (NCI):
This is part of a sample that, as a whole, favours compounds with a hit. Of some 83,000 tested, about 20% had one in any assay.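 Activity criterion: percent growth below 10, measured after cells in 96-well plates were exposed to a single compound concentration for 48 hours.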 Values without a mark were called inactive. Calls of active or inactive are those of the source.

Tests used:
Assay in all cases: NCI-60 one-dose screen, 48 h (100 = growth as untreated, 0 = no growth, -100 = all killed)
HCT-15 colon = details: 10 µM unless noted
HT29 colon = details: 10 µM unless noted
SNB-75 CNS = details: 10 µM unless noted
SNB-19 CNS = details: 10 µM unless noted
U251 CNS = details: 10 µM unless noted
PC-3 prostate = details: 10 µM unless noted
SK-MEL-5 melanoma = details: 10 µM unless noted
UACC-62 melanoma = details: 10 µM unless noted
LOX IMVI melanoma = details: 10 µM
SK-MEL-28 melanoma = details: 10 µM unless noted
SK-MEL-2 melanoma = details: 10 µM unless noted
EKVX NSCLC = details: 10 µM unless noted
SN12C renal = details: 10 µM unless noted
UO-31 renal = details: 10 µM unless noted
TK-10 renal = details: 10 µM unless noted
ACHN renal = details: 10 µM unless noted
CAKI-1 renal = details: 10 µM unless noted
A498 renal = details: 10 µM unless noted
MOLT-4 leukemia = details: 10 µM unless noted
CCRF-CEM leukemia = details: 10 µM unless noted

SMILES	growth (HCT-15 colon)	growth (HT29 colon)	growth (SNB-75 CNS) [%]	growth (SNB-19 CNS) [%]	growth (U251 CNS)	growth (PC-3 prostate)	growth (SK-MEL-5 melanoma) [%]	growth (UACC-62 melanoma)	growth (LOX IMVI melanoma)	growth (SK-MEL-28 melanoma)	growth (SK-MEL-2 melanoma)	growth (EKVX NSCLC) [%]	growth (SN12C renal)	growth (UO-31 renal)	growth (TK-10 renal)	growth (ACHN renal)	growth (CAKI-1 renal)	growth (A498 renal) [%]	growth (MOLT-4 leukemia)	growth (CCRF-CEM leukemia)
Cc1ccc(C)c(CN(C)C)c1O	121%	115%	84.2	122	99.6%	102%	107	117%	98.9%	102%	143%	98.1	115%	90.1%	105%	114%	114%	94.2	124%	
CN(C)c1ccc2nc3ccc(=[N+](C)C)cc-3oc2c1	33.3%	33.2%	71.3	14.2	-29.1% (active)	11.4%	23.5	39.5%	12.2%	66.6%	58.1%	29.8	-39.7% (active)	65.1%	70%	70.5%	70.3%	94.8	4.76% (active)	
COCC(N)=O	100%	102%	102	107	104%	94.6%	102	109%	99.7%	121%	95.9%	109	108%	85.2%	102%	102%	104%	96.6	98.5%	
O=Cc1ccc(O)c(O)c1	103%	105%	87.2	86	102%	82.9%	95.3	98.2%	91.2%	92.4%	103%	103	94.9%	84.2%	107%	114%	112%	88.4	80.5%	
CN(C)c1ncnc2c1cnn2C	113%	109%	90.7	99.1	101%	85.2%	97.2	92.9%	94.9%	112%	110%	102	97.2%	90.6%	108%	110%	100%	112	117%	87.4%
Cc1ccc(N)c(S(=O)(=O)O)c1	103%	96.1%	75.6	99.5	104%	107%	98.1	98.9%	104%	126%	84.3%	110	100%	92.1%	128%	102%	90.8%	118	83.6%	
NC(=S)N/N=C/c1ccc(OC(=O)COc2ccccc2)cn1	76.8%	84.1%	59.3	74.9	42.3%	63.9%	38.4	13.9%	19.1%	83%	69.3%	109	34.7%	24.5%	74.7%	8.03% (active)	3.88% (active)	70.5	22.3%	18.9%
S=C(Sc1ccc(Cl)cc1)Sc1ccc(Cl)cc1	3.17% (active)	4.96% (active)	46	83.9	-43% (active)	9.49% (active)	65.9	-47% (active)	-100% (active)	-64.2% (active)	90.9%	49.1	-47.6% (active)	-59.8% (active)	-36.3% (active)	70%	-75.6% (active)	70.6	-25.4% (active)	-15.8% (active)
CC(c1ccccc1)N1C(=O)CSC1=S (centres undefined)	9.14% (active)	1.08% (active)	19.9	104	17.3%	45.2%	34.8	34.5%	16.1%	46.9%	1.02% (active)	52.1	62.4%	49.2%	42.3%	50.7%	61.1%	78.1	28.3%	
